This is an account of results in article PMC4336329 (PLoS ONE, 2015).

Among all 310,000 compounds or so, about 14,000 (4.5%) showed an effect of 50% or more. The effect is printed as a negative number. This excerpt belongs to a sample that is enriched for strong results.
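Further: peak tail current of the secondary pulse compared with the same well before compound.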

For this test, the target named is human ether-à-go-go-related gene (hERG) potassium channel (human, UniProt Q12809). The test can be described thus: primary screen, population patch clamp on CHO cells stably expressing hERG; higher = less effect of the substance.
Sequence of human ether-à-go-go-related gene (hERG) potassium channel (Q12809 whole entry, looked up): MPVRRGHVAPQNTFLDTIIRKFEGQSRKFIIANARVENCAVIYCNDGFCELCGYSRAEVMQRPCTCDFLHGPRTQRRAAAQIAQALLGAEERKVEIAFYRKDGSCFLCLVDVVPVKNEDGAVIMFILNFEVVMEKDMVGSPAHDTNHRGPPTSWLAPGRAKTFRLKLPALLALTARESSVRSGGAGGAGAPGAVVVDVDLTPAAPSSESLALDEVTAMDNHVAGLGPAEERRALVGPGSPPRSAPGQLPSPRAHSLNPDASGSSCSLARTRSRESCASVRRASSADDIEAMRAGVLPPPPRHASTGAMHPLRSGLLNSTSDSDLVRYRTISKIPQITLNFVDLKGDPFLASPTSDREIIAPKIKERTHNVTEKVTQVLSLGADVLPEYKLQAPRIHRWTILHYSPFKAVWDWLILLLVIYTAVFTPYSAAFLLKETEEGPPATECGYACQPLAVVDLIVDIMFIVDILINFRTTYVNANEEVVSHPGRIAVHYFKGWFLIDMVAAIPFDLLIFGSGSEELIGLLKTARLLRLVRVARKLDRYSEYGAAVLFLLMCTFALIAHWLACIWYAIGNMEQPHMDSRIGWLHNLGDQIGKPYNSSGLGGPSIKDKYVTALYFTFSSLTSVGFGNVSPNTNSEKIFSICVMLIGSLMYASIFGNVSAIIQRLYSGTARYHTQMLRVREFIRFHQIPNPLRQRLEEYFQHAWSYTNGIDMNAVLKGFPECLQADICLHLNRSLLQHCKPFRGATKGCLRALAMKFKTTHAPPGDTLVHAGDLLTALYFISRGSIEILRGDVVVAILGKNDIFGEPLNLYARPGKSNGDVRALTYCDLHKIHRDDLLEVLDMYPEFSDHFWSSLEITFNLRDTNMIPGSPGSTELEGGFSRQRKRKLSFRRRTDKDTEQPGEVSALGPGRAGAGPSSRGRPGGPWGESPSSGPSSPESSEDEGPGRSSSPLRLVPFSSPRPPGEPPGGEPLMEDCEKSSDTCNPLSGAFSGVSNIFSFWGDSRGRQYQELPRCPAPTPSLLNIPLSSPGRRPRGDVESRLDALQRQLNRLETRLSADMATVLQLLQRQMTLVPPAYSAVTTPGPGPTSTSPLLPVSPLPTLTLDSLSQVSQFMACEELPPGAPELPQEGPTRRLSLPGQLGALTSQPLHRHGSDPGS
On to `CCOC(=O)c1ccccc1NC(=O)c1ccccc1NS(C)(=O)=O`, for which the “hERG current change (%, negative = inhibition) at 10uM” value is recorded as -0.0503%. The same measure for `C=CCN(CC=C)C(=O)C1CCN(S(=O)(=O)c2ccc(-n3cnnn3)cc2)CC1`: -54.4%. The same measure for `CN(C)CC/C=C1\c2ccccc2Sc2cc(F)c(Cl)cc21.Cl`: 7.2%; for `COc1ccc(CCNC(=O)COC(=O)c2cc(=O)c3ccccc3o2)cc1`: -1.09%; for `O=C(N/C(=C/c1ccc(Cl)cc1)C(=O)N1CCCC1)c1ccccc1`: -8.81%.

For `Cc1cc2nc(C)n(CCCNC(=O)Nc3ccc(C#N)cc3)c2cc1C`, the “hERG current change (%, negative = inhibition) at 10uM” value is -34%. On to `CCN1CCc2nc3ccccc3c(C(=O)Nc3ccc(F)cc3)c2C1`, for which the “hERG current change (%, negative = inhibition) at 10uM” value is listed as -74.5%. Take `Cc1ccccc1NS(=O)(=O)c1cc(C(=O)NCc2ccco2)ccc1C`: the “hERG current change (%, negative = inhibition) at 10uM” value is -20.3%. The same measure for `CC(=O)c1ccc(N2CCN(C(=O)c3nn(C)c4c3CS(=O)(=O)c3ccccc3-4)CC2)cc1`: -64.5%; for `O=C(N/N=C/c1c(O)ccc2ccccc12)c1cccnc1`: 7.7%. Then `CCC(=NCCO)c1c(O)n(C2CCCCC2)c(=O)[nH]c1=O`, with -14.6%; and `COc1cc(/C=N/NC(=O)c2ccncc2)ccc1OCCN1CCCCC1`, with -3.37%.

For `CC1CC2=C(C(=O)O1)C(c1ccc(Cl)cc1)Nc1ccccc1N2` (centres unmarked), the “hERG current change (%, negative = inhibition) at 10uM” value is listed as -6.21%. Consider `O=C(c1ccc(Cl)c(S(=O)(=O)N2CCCC2)c1)N1CCN(c2ncccn2)CC1`, for which the “hERG current change (%, negative = inhibition) at 10uM” value is -4.2%. On to `COc1ccc(OC)c(NC(=O)COc2ccc(S(=O)(=O)N3CCCC3)cc2)c1`, for which the “hERG current change (%, negative = inhibition) at 10uM” value is -23.4%. Take `CCOC(=O)Nc1sc(C(=O)N(C)C)c(C)c1C(=O)OCC`: the “hERG current change (%, negative = inhibition) at 10uM” value is 5.73%.

For `CCCNS(=O)(=O)c1ccc(CCC(=O)N2CCN(CC)CC2)cc1`, the “hERG current change (%, negative = inhibition) at 10uM” value is -1.72%. As for `Cn1c2c(c(=O)n(C)c1=O)C(c1cc3c(cc1Br)OCO3)CC(=O)N2` (centres unmarked), the “hERG current change (%, negative = inhibition) at 10uM” value is recorded as 3.46%.

On to `O=C(O)CCNc1nc(C(F)(F)F)nc2ccccc12`, for which the “hERG current change (%, negative = inhibition) at 10uM” value is 18.2%. The same measure for `O=S(=O)(c1ccc(N2CCCCCC2)nc1)N1CCCC1`: 17.2%; for `CN1CCN(c2ccccc2NC(=O)COc2ccc(Cl)cc2)CC1`: -59.9%; for `Cl.N#Cc1ccc(OCC(=O)N2CCN(Cc3ccc4c(c3)OCO4)CC2)cc1`: -68.1%. Turning to `N/C(Cc1ccc([N+](=O)[O-])cc1)=N\OC(=O)c1ccc2ccccc2c1`, the “hERG current change (%, negative = inhibition) at 10uM” value is given as 2.02%. Then `N#CCSc1nnc(COc2ccc3ccccc3c2)o1`, with -5.89%; and `O=[N+]([O-])c1cc(F)c(N2CCCCC2)cc1Br`, with -3.83%; and `COc1ccc(Cl)cc1C(=O)C1CCCN(CCO)C1` (centres unmarked), with -11.2%. As for `COc1cccc(N2CCN(C(=O)CCc3nnc4ccc(N5CCOCC5)nn34)CC2)c1`, the “hERG current change (%, negative = inhibition) at 10uM” value is on record as -7.05%. For `CN(Cc1ccccc1)C(=O)c1ccc(NC(=O)C2=CSCCO2)cc1`, the “hERG current change (%, negative = inhibition) at 10uM” value is -0.926%.

`O=C(c1ccc(N2CCOCC2)c([N+](=O)[O-])c1)N1CCN(Cc2ccccc2)CC1`: the “hERG current change (%, negative = inhibition) at 10uM” value was -66.9%. On to `O=C(Cn1ncc2c([nH]c3ccccc32)c1=O)NCC1CCN(Cc2ccc(F)cc2)CC1`, for which the “hERG current change (%, negative = inhibition) at 10uM” value was -66%. Then `FC(F)(F)c1nnc2ccc(NCc3ccccc3)nn12`, with 8.9%; and `CCCn1c(NC(=O)CCS(=O)(=O)c2ccc(C)cc2)nc2ccccc21`, with -24.2%. On to `O=C(CCC1CCCCC1)NCCN1C2=NC[C@@H](Cc3ccccc3)N2C[C@H]1Cc1ccc(O)cc1`, for which the “hERG current change (%, negative = inhibition) at 10uM” value is recorded as -69.3%. For `O=C(CCS(=O)(=O)c1ccc(Cl)cc1)N1CCN(c2ccccc2F)CC1`, the “hERG current change (%, negative = inhibition) at 10uM” value is -12.2%. Take `CN(Cc1ccccc1)c1ccc(N2C(=O)CCCC2=O)cc1[N+](=O)[O-]`: the “hERG current change (%, negative = inhibition) at 10uM” value was found to be 6.5%. Then `O=C(NNC(=S)NC(=O)c1ccccc1)c1cccc([N+](=O)[O-])c1`, with 22.8%; and `O=C(Nc1cccc(-n2cnnn2)c1)c1cccnc1`, with 4.53%; and `Cc1ccc(C(=O)c2ccccc2C(=O)OCC(=O)NC(C)(C)C)cc1`, with -0.829%. Take `Cc1nc2c3ccccc3nc(SCC(=O)c3ccc(Cl)cc3)n2n1`: the “hERG current change (%, negative = inhibition) at 10uM” value was 2.48%. Turning to `CCN(CC)CCNC(=O)c1cc2cc(Br)ccc2s1`, the “hERG current change (%, negative = inhibition) at 10uM” value is -61.1%.

As to `COc1cc(CSc2nnnn2-c2ccc(C)cc2)cc(OC)c1OC`, the “hERG current change (%, negative = inhibition) at 10uM” value amounted to 8.81%.

Take `CCCCCn1c(N)c(C(=O)NCCN2CCOCC2)c2nc3ccccc3nc21`: the “hERG current change (%, negative = inhibition) at 10uM” value was found to be -17.1%. With `CC(C)NC(=O)COc1coc(CN2CCN(C(=O)c3ccco3)CC2)cc1=O`, the “hERG current change (%, negative = inhibition) at 10uM” value was 10.3%. As to `COCCN1C(=O)CC(NNC(=O)c2ccc(S(=O)(=O)N3CCCC3)cc2)C1=O` (centres unmarked), the “hERG current change (%, negative = inhibition) at 10uM” value is recorded as 10%. Regarding `COc1ccc(S(=O)(=O)N2CCOC2CNC(=O)C(=O)NCCCN2CCOCC2)cc1OC` (centres unmarked), the “hERG current change (%, negative = inhibition) at 10uM” value is 8.41%. In the case of `CCCCn1c2c(c(=O)n(C)c1=O)C(c1ccc(OC)cc1)N1CCCCCC1=N2` (centres unmarked), the “hERG current change (%, negative = inhibition) at 10uM” value was -21.9%. In the case of `O=c1c2c(-c3ccc([N+](=O)[O-])cc3)csc2nc2n1CCCCC2`, the “hERG current change (%, negative = inhibition) at 10uM” value is given as -34.6%. Regarding `COc1ccc(C(=O)NC2CCCCCCC2)cc1OC`, the “hERG current change (%, negative = inhibition) at 10uM” value is on record as 1.54%. As to `CCCN1C(=O)c2cc(C(=O)NC3CCCC3)ccc2C1O` (centres unmarked), the “hERG current change (%, negative = inhibition) at 10uM” value is -2.01%. The same measure for `O=C(Nc1ccccc1)N(CCCN1CCOCC1)Cc1cccs1`: -40.1%. As to `O=C(c1ccsc1)N1CCCC(N2CCN(c3cccc(C(F)(F)F)c3)CC2)C1` (centres unmarked), the “hERG current change (%, negative = inhibition) at 10uM” value is listed as -64.2%.

`Cc1c(Cl)cccc1NC(=S)N1CCN(Cc2ccccc2)CC1`: the “hERG current change (%, negative = inhibition) at 10uM” value was determined as -3.12%. Then `O=C(CSc1nc2ccccc2c(=O)[nH]1)N1CCN(c2ccccc2)CC1`, with 14.1%; and `O=C(O)CCCC(=O)N1CCN(c2cccc(Cl)c2)CC1`, with 2.98%; and `COc1cc(C2c3c(oc4c(C)cc(C)cc4c3=O)C(=O)N2Cc2cccnc2)ccc1O` (centres unmarked), with 5.03%. Then `O=C(C(NS(=O)(=O)c1cccc2nsnc12)c1ccccc1)N1CCN(c2ccccc2)CC1` (centres unmarked), with -71.4%; and `CN1CCN(S(=O)(=O)c2ccc3c(c2)OCCO3)CC1`, with 12.1%.

Consider `CCN(CC)c1ccc(NC(=O)c2ccccc2F)cc1`, for which the “hERG current change (%, negative = inhibition) at 10uM” value stood at -9.39%.

For the molecule `Cc1nc2ncnn2c(N2CCN(c3cccc(C(F)(F)F)c3)CC2)c1C`, the “hERG current change (%, negative = inhibition) at 10uM” value is -64.1%.

As for `COc1ccc(C(=O)Nc2cc(Cl)ccc2-n2cncn2)c(OC)c1OC`, the “hERG current change (%, negative = inhibition) at 10uM” value is on record as -14.4%.

For `Cc1nc(CCNC(=O)c2cc(COc3ccc(F)cc3Cl)on2)sc1C`, the “hERG current change (%, negative = inhibition) at 10uM” value was -22.4%. On to `COc1ccc(CNc2nc3ccccc3n2CCN2CCCCC2)c(OC)c1`, for which the “hERG current change (%, negative = inhibition) at 10uM” value is reported as -84.4%. Take `Cc1cccc(NC(=S)N(CCc2ccncc2)C(C)C)c1C`: the “hERG current change (%, negative = inhibition) at 10uM” value is given as -8.61%. `CC(C)c1nc2sc3c(c2c(=O)[nH]1)CC(C)(C)OC3`: the “hERG current change (%, negative = inhibition) at 10uM” value is 17.7%. Turning to `O=C(NN1CC(C(=O)OCc2ccc(Cl)cc2Cl)CC1=O)c1ccccc1` (centres unmarked), the “hERG current change (%, negative = inhibition) at 10uM” value amounted to -16.5%. Regarding `CCOc1ccc(C(=O)NCCN2CCCCC2)c(OCC)c1`, the “hERG current change (%, negative = inhibition) at 10uM” value is on record as -23.1%. Take `O=C(NCC1CC1)c1onc(CSc2nc3ccccc3[nH]2)c1C(=O)NCC1CC1`: the “hERG current change (%, negative = inhibition) at 10uM” value is listed as -69.8%. Regarding `O=C(N/N=C\c1ccc[nH]1)c1cncc(Br)c1`, the “hERG current change (%, negative = inhibition) at 10uM” value is reported as 3.82%.

As for `CCn1c(=O)c2c(cnn2C)c2ccccc21`, the “hERG current change (%, negative = inhibition) at 10uM” value is listed as 2.58%.

As to `Cc1nn(-c2ccccc2)c(C)c1/C=N\NS(=O)(=O)c1ccc(Cl)cc1`, the “hERG current change (%, negative = inhibition) at 10uM” value is recorded as -17.7%. The same measure for `CC1(C)Cc2c(c(N3CCCC3)nc3sc4c(N5CCNCC5)ncnc4c23)CO1`: -35.2%. In the case of `COCCN1CN(S(=O)(=O)c2ccccc2)c2nc3ccccc3nc21`, the “hERG current change (%, negative = inhibition) at 10uM” value is on record as -16.7%. Turning to `CCOC(=O)C1(CCc2ccccc2)CCN(C(=O)c2cc(C)nc(C)n2)CC1`, the “hERG current change (%, negative = inhibition) at 10uM” value was -11%.

As for `CN1CCN(S(=O)(=O)c2ccc(Cl)c3ccccc23)CC1`, the “hERG current change (%, negative = inhibition) at 10uM” value was -1.62%. The same measure for `Cc1ccccc1CSc1nnc2ccc(-c3ccncc3)nn12`: -20.8%; for `CN(C)C(CNC(=O)CSc1nc2ccccc2c(=O)n1Cc1ccco1)c1ccccc1` (centres unmarked): -67.1%; for `CC(C)C[C@H](NC(=O)C1CC(=O)N(c2ccc3c(c2)OCO3)C1)C(=O)NC1CCCC1` (some centres unmarked): -0.704%. With `CCCC(C)NC(=O)CN1C(=O)c2cccc3cccc1c23` (centres unmarked), the “hERG current change (%, negative = inhibition) at 10uM” value is on record as 1.42%.

For the molecule `CC(C)(C)NS(=O)(=O)c1cc(C(=O)O)ccc1Cl`, the “hERG current change (%, negative = inhibition) at 10uM” value is 4.6%. As to `COc1cc(OC)cc(C(=O)OCC(=O)NCc2ccco2)c1`, the “hERG current change (%, negative = inhibition) at 10uM” value is listed as 2.94%. With `COCCNc1nc(SCC(=O)N2CCN(c3ccccc3OC)CC2)nc2ccccc12`, the “hERG current change (%, negative = inhibition) at 10uM” value is -88.6%. Consider `COc1ccccc1Cc1noc(COc2cccc(C)c2C)n1`, for which the “hERG current change (%, negative = inhibition) at 10uM” value was determined as 3.03%. Then `OC(COc1ccccc1)CN1CCOCC1` (centres unmarked), with 9.83%.
